This passage reports outcome and Potency results from PubChem BioAssay (Tox21).

Molecules are shown by their SMILES. Where “and” joins values, the source holds several entries; their conditions need not be identical. Equal entries are not always repeated. Inconclusive results are not listed. The source holds several records for some structures; these can differ, active in one and inactive in another. Calls of active or inactive are those of the source. Unless noted, calls come from the whole dose curve; as a rule, active = well fitted curve in the direction sought with a large enough effect in the repeat runs; inconclusive = weak or mixed curves; inactive = no such curve, though single readings can be large; an effect the other way counts as inactive or inconclusive.

Assay [1] is described as follows: qHTS assay to test for compound auto fluorescence at 535 nm (green) in HEK293 cells (AID 720680).
Assay [2] in a line: qHTS assay to test for compound auto fluorescence at 460 nm (blue) in HEK293 cell free culture (AID 720681). In a few lines:
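Blue fluorescence (Ex 405/Em 460 nm, triamterene-equivalent) was read immediately after pin transfer of compound or DMSO into medium (DMEM, 10% FBS) without cells.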
For orientation: Quantitative high-throughput screening tests each substance at several concentrations.

A short description of assay [3]: qHTS assay to test for compound auto fluorescence at 535 nm (green) in HEK293 cell free culture (AID 720682). In a few lines: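 Compounds were pin-transferred into cell-free DMEM with 10% FBS, and green fluorescence was read at excitation 485 nm and emission 535 nm. Intensities were expressed as fluorescein-equivalent values.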
The nature of assay [4]: qHTS assay to test for compound auto fluorescence at 590 nm (red) in HEK293 cell free culture (AID 720683). An outline of the steps: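 Red-channel autofluorescence of compounds in culture medium (DMEM, 10% FBS), no cells, measured at 540/590 nm. Rose Bengal sodium is the reference fluorophore for equivalence.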
The nature of assay [5]: qHTS assay to test for compound auto fluorescence at 590 nm (red) in HepG2 cell free culture (AID 720684). An outline of the steps:
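Steps: dispense MEM/10% FBS medium, no cells; pin compound or DMSO vehicle; read red channel, Ex/Em 540/590 nm. Output given as Rose Bengal sodium equivalents.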

The nature of assay [6]: qHTS assay to test for compound auto fluorescence at 460 nm (blue) in HepG2 cell free culture (AID 720685). In a few lines: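 Compound (23 nL) or DMSO pinned into cell-free MEM with 10% FBS; blue fluorescence read at 405/460 nm excitation/emission, expressed as auto-fluorescence equivalency to triamterene.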
A short description of assay [7]: qHTS assay to test for compound auto fluorescence at 535 nm (green) in HepG2 cell free culture (AID 720686).
Assay [8] in a line: qHTS assay to test for compound auto fluorescence at 460 nm (blue) in HepG2 cells (AID 720687). An outline of the steps: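 Blue-channel autofluorescence (Ex/Em 405/460 nm, triamterene-equivalent) was measured after 1 hr compound exposure at 37 C, 5% CO2. Cells were HepG2, plated overnight at 37 C in MEM plus 10% FBS.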
Assay [9] addresses Glucocorticoid receptor (Homo sapiens) (UniProt P04150). Kind of assay: qHTS assay to identify small molecule agonists of the glucocorticoid receptor (GR) signaling pathway (AID 720691; active = well fitted activation curve with a large enough effect in the signal ratio in the repeat runs, not every such curve was filed as active; the % refers to the signal ratio). An outline of the steps:
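Agonist mode in a HeLa line carrying a GRE-controlled beta-lactamase reporter. Compounds act for 18 h at 37 C before a 2 h room-temperature FRET substrate step and fluorescence reading.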

Assay [10] has the same target. Kind of assay: qHTS assay to identify small molecule antagonists of the glucocorticoid receptor (GR) signaling pathway (AID 720692; active = well fitted inhibition curve with a large enough effect in the signal ratio in the repeat runs, not every such curve was filed as active; the % refers to the signal ratio). An outline of the steps: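 Cells plated, rested 4 h at 37 C/5% CO2; compounds in DMSO pin-transferred; dexamethasone added to 5 nM final; 18 h at 37 C; B/G FRET substrate added, 2 h room temperature; fluorescence measured.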
Assay [11] is described as follows: qHTS assay to identify small molecule antagonists of the glucocorticoid receptor (GR) signaling pathway - cell viability counter screen (AID 720693). Note: nearly all actives have a fitted effect of over 55% in size.
The nature of assay [12]: qHTS assay for identifying genotoxic compounds that show differential cytotoxicity against isogenic chicken DT40 cell lines with known DNA damage response pathways - wild type cell line (AID 743012). Note: nearly all actives have a fitted effect of over 60% in size. In a few lines: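 Cells (DT40 wild type, 300/well) are treated with DMSO-dissolved compounds after a ~0.5 h pre-incubation and kept 40 h at 37 C/5% CO2. Viability is then measured by CellTiter-Glo luminescence following 30 min at room temperature.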

A short description of assay [13]: qHTS assay for identifying genotoxic compounds that show differential cytotoxicity against isogenic chicken DT40 cell lines with known DNA damage response pathways - Rad54/Ku70 mutant cell line (AID 743015). Note: nearly all actives have a fitted effect of over 60% in size.
Assay [14] can be described thus: qHTS assay to identify small molecule antagonists of the androgen receptor (AR) signaling pathway - cell viability counter screen (AID 743033; note: nearly all actives have a fitted effect of over 45% in size).
Assay [15] in a line: qHTS assay to identify small molecule antagonists of the androgen receptor (AR) signaling pathway using the MDA cell line - cell viability counter screen (AID 743041; note: nearly all actives have a fitted effect of over 45% in size). In a few lines: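 Cells were plated at 3,000 per well and left 5 h. Compounds in DMSO were then pinned in, followed by R1881. After 16 h at 37C, CellTiter-Fluor fluorescence gave viability.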
Assay [16] is described as follows: qHTS assay for identifying genotoxic compounds that show differential cytotoxicity against isogenic chicken DT40 cell lines with known DNA damage response pathways - Rev3 mutant cell line (AID 743014). Note: nearly all actives have a fitted effect of over 55% in size. Note: potency is the fitted concentration of half-maximal effect.
Assay [17] concerns the target Androgen receptor (Homo sapiens) (UniProt P10275). Kind of assay: qHTS assay to identify small molecule antagonists of the androgen receptor (AR) signaling pathway (AID 743035; active = well fitted inhibition curve with a large enough effect in the signal ratio in the repeat runs, not every such curve was filed as active; the % refers to the signal ratio). In a few lines: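 Antagonism is scored as loss of R1881-driven beta-lactamase reporter expression in HEK293 cells carrying the reporter under a UAS element, after 16 h co-treatment at 37C and a 2 h room-temperature FRET substrate read.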

The target is the same in assay [18]. Kind of assay: qHTS assay to identify small molecule agonists of the androgen receptor (AR) signaling pathway (AID 743036; active = well fitted activation curve with a large enough effect in the signal ratio in the repeat runs, with a control signal flat, not every such curve was filed as active; the % refers to the signal ratio). An outline of the steps: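 Activation was read as beta-lactamase FRET signal from LiveBLAzer B/G substrate, added for 2 h at room temperature. Before that, GeneBLAzer AR-UAS-bla GripTite (HEK293) cells had 16 h compound exposure at 37C.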

Assay [19] has the same target. Kind of assay: qHTS assay to identify small molecule agonists of the androgen receptor (AR) signaling pathway using the MDA cell line (AID 743040; note: nearly all actives have a fitted effect of over 20% in size). An outline of the steps: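 Cells plated, 5 h at 37C/0% CO2; compound or DMSO pinned; 16 h at 37C; ONE-Glo added; luminescence measured after 30 min at room temperature. Reporter line: MDA-kb2 with MMTV-luciferase responsive to AR and GR.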

The target is the same in assay [20]. Kind of assay: qHTS assay to identify small molecule antagonists of the androgen receptor (AR) signaling pathway using the MDA cell line (AID 743042; note: nearly all actives have a fitted effect of over 55% in size). In a few lines: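 Antagonist mode: compounds plus R1881 agonist added to MDA-kb2 AR-luc cells, incubated 16 h at 37C. Luciferase reporter luminescence quantified, with multiplexed CellTiter-Fluor readout for cell viability.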

Chain of Glucocorticoid receptor (Homo sapiens) (P04150 whole entry, looked up): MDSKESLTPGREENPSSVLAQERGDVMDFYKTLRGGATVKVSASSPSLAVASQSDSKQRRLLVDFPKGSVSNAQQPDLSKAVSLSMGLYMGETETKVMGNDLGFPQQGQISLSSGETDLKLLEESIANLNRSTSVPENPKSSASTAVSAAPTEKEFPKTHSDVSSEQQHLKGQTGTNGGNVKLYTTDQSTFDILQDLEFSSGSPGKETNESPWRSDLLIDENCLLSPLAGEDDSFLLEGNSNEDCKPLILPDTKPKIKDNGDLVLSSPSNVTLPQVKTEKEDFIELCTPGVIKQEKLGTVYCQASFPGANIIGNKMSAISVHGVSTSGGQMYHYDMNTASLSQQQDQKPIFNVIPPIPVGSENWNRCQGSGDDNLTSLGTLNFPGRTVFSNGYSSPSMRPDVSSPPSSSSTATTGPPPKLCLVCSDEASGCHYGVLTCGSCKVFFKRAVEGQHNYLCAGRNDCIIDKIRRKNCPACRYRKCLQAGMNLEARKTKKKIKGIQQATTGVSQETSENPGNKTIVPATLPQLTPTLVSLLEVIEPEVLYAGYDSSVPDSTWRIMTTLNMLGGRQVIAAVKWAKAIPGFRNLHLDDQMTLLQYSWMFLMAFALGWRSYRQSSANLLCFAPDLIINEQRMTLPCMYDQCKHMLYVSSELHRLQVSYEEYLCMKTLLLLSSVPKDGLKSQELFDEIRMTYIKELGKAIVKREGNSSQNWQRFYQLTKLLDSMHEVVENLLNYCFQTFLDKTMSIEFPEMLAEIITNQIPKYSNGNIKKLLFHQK
Chain of Androgen receptor (Homo sapiens) (P10275 whole entry, looked up): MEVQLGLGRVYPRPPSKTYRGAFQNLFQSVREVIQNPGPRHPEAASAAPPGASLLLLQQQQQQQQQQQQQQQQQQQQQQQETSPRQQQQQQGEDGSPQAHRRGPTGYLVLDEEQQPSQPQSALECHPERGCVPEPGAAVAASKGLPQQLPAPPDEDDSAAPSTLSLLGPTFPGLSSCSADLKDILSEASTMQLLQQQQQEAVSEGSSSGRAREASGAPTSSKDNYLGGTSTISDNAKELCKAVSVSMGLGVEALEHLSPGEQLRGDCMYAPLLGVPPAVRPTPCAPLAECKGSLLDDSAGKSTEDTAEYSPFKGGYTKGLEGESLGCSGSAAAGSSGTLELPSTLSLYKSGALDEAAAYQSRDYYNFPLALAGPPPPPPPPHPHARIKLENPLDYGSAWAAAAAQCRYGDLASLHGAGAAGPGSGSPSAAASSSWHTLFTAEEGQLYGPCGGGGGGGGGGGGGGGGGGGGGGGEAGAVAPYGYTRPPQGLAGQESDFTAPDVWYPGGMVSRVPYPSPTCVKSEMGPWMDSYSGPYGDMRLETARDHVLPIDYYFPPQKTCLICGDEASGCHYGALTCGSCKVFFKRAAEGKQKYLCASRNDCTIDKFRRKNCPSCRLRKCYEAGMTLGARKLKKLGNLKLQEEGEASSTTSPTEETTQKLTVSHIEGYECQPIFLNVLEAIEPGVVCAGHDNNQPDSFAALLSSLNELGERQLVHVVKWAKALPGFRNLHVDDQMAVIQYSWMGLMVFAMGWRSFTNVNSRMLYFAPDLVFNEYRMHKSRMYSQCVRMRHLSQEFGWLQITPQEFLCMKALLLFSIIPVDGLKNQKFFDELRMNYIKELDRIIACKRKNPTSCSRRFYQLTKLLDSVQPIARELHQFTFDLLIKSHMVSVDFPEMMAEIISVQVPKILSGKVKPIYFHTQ

`N#Cc1ccccc1`: the result in assay [1], in assay [2], in assay [3], in assay [4], in assay [5] and in [6] was inactive. Besides, the molecule was classed as inactive in [7], in assay [8], in assay [9], in assay [11] and in assay [14]. Moreover, the Potency result in [10], in assay [12], in assay [13] and in assay [15] was “inactive” in each case.
Regarding `C=CC[N+](C)(C)CC=C`, the outcome in [1], in assay [2], in assay [3], in [4], in assay [5] and in [6] was inactive. Besides, the molecule was called inactive in [7], in assay [8], in [9], in [11] and in [14]. Further, the Potency entry in [10], in assay [12], in assay [13] and in [15] was “inactive” in each case.
On to `CCCCCCO`, for which the molecule was called inactive in assay [1], in [2], in assay [3], in assay [4], in [5] and in assay [6]. The molecule was called inactive in assay [7], in [8], in assay [9], in assay [11] and in assay [14]. Further, the Potency entry in assay [10], in assay [12], in assay [13] and in assay [15] was “inactive” in each case.
Take `Cc1ccc2ncccc2c1`: the molecule was classed as inactive in [1], in assay [2], in [3], in assay [4], in [5] and in assay [6]. The molecule was classed as inactive in assay [7], in assay [8], in assay [9], in [11] and in assay [14]. Also, the Potency entry in assay [12], in assay [16], in assay [13] and in assay [15] was “inactive” throughout.
With `COCCOC(=O)c1ccccc1C(=O)OCCOC`, the result in assay [1], in assay [2], in assay [3], in assay [4], in assay [5] and in assay [6] was inactive. For the same molecule, the molecule was called inactive in [7], in [8], in assay [9], in assay [11] and in assay [14]. For the same molecule, the Potency result in [12], in [16], in assay [13] and in [15] was “inactive” throughout.
Take `CC(CCO)CC(C)(C)C` (centres undefined): the molecule was classed as inactive in [1], in assay [2], in assay [3], in [4], in [5] and in assay [6]. Also, the outcome in assay [7], in assay [8], in assay [9], in [11], in [14] and in assay [17] was inactive. In addition, the molecule was classed as inactive in assay [20]. Also, the Potency entry in assay [12], in assay [16], in assay [13], in assay [18], in assay [19] and in assay [15] was “inactive” each time.
Take `O=C(O)Cn1c(=O)n(Cc2ccc(Br)cc2F)c(=O)c2ccc(Cl)cc21`: the call in [1], in [2], in assay [3], in [4], in assay [5] and in assay [6] was inactive. Besides, the outcome in assay [7], in [8], in assay [9], in assay [11], in assay [14] and in assay [20] was inactive. The Potency entry in assay [12], in assay [16], in assay [13], in assay [19] and in [15] was “inactive” in each case.
On to `CSc1ccc(Cl)cc1`, for which the result in assay [1], in assay [2], in assay [3], in assay [4], in [5] and in assay [6] was inactive. In addition, the call in assay [7], in assay [8], in assay [9], in [11], in assay [14] and in assay [17] was inactive. Also, the molecule was called inactive in [20]. In addition, the Potency entry in assay [12], in assay [16], in assay [13], in [18], in assay [19] and in assay [15] was “inactive” throughout.
As to `COc1cc(OC)c(C(=O)CCCN2CCCC2)c(OC)c1`, the outcome in [1], in [2], in assay [3], in assay [4], in [5] and in assay [6] was inactive. Also, the molecule was called inactive in [7], in assay [8], in assay [9], in assay [11], in assay [14] and in assay [17]. Besides, the molecule was classed as inactive in assay [20]. Besides, the Potency result in [12], in assay [13], in assay [18], in assay [19] and in [15] was “inactive” in each case. Further, the Potency result in assay [16] is “inactive and 21.7 µM (active)”.
